The list is not random: actives were taken first. Their share in the collection is about 1.6%.
MOR-DOR ag: agonists of human mu-delta opioid receptor heterodimerization. activation, % at 9.3 µM. 340,000 tested, 0.3% active. AID 504326. cells, OPRM1-OPRD1 heterodimerization, luminescence;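 note: 0% = vehicle-treated cells and 100% = reference agonist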
HTR5A ag ctr: activates human HTR5A in OPRM1-OPRD1 agonist counter-screen; AID 504692; activation, % at 9.3 µM; HTR5A agonist assay, luminescence, cell-based; P47898; 340,000 tested, 0.61% active; in the data active = activation mostly above about 9.5%, no sharp cut-off; inactive = mostly below about 7.6%;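 note: 0% = cells with vehicle only and 100% = reference agonist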
HTR5A inv ag: inverse agonist of human HTR5A in OPRM1-OPRD1 counter-screen. 340,000 tested, 0.083% active. HTR5A cell line, luminescence, inverse agonism. inhibition, % at 9.3 µM; in the data active = inhibition mostly above about 23%, no sharp cut-off; inactive = mostly below about 18%;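 note: 0% = cells with DMSO and 100% = no-cell wells with DMSO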
MOR-DOR inv ag: mu-delta opioid heterodimer inverse agonism. P35372+P41143. cell-based MOR-DOR heterodimer luminescence. inhibition, % at 9.3 µM. 340,000 tested, 0.21% active. AID 504357; in the data active = inhibition above about 22%, passing the limit was not always enough;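 note: 0% = cells with DMSO and 100% = wells without cells with DMSO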
HTR2A ag: activates the mouse 5-HT2A serotonin receptor; 360,000 tested, 0.66% active; CHO-K1 mHTR2A beta-arrestin complementation, luminescence; percent of 30 µM serotonin response; P35363; activation, % at 7.6 µM; AID 624169;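 active = activation above a run cutoff, the mean activation of all tested compounds plus 3 SD, cut at about 14% in these data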;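 note: 0% = plate median of compound wells and 100% = 30 µM serotonin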
Target sequence (P35363 whole entry, looked up): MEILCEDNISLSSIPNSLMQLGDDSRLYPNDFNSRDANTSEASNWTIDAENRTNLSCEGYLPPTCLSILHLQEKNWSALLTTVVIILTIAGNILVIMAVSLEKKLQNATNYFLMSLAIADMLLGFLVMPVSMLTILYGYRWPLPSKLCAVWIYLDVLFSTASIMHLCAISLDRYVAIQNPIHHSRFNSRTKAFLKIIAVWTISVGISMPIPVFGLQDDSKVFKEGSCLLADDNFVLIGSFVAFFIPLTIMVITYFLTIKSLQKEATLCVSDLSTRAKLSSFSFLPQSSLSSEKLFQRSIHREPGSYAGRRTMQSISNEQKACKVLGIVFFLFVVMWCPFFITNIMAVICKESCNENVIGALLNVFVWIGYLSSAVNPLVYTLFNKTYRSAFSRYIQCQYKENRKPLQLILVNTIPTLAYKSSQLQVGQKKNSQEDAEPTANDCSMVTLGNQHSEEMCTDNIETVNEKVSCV
OPRM1-D1 ag cf: confirmation of human OPRM1-OPRD1 heterodimerization agonists. shares compounds with MOR-DOR ag. cells, MOR-DOR heterodimerization, luminescence complementation. activation, % at 9.3 µM. 830 tested, 45% active;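 note: 0% = vehicle-treated cells and 100% = reference agonist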
HTR5A ag ctr2: HTR5A agonism, opioid heterodimer counter-screen; AID 504905; HTR5A agonist counterscreen, cell luminescence; shares compounds with MOR-DOR ag; activation, % at 9.3 µM; 830 tested, 8% active; in the data active = activation above about 17%;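 note: 0% = vehicle-treated cells and 100% = reference agonist response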
* = called active by the depositor; i = inactive; nt = not tested or not shown; ! = a repeat was not active. Cut-off read from the data, not from the text of the source, unless noted: active = activation above about 18%; inactive = the rest.

SMILES | MOR-DOR ag | HTR5A ag ctr | HTR5A inv ag | MOR-DOR inv ag | HTR2A ag | OPRM1-D1 ag cf | HTR5A ag ctr2
CN1CCN(c2ccc(NC(=O)COc3cccc4ccccc34)cc2)CC1 | 25* | 4 | -10 | -141 | -11 | 2 | 39*
COc1cccc(CC2(CO)CCCN(Cc3ccccc3-c3ccco3)C2)c1 (stereo not drawn) | 97* | -1 | -29 | i | 0 | 128* | 1
NC(=O)c1cc(-c2csc(NCCc3ccccc3)n2)ccc1O | 19* | 0 | 1 | -102 | -2 | 20* | -1
CC(C)c1ccc(C(=O)CN2C(=O)NC3(CCc4ccccc43)C2=O)cc1 (stereo not drawn) | 0 | -1 | 4 | -1 | 1 | nt | nt
N/C(=N\OC(=O)CCCc1ccccc1)c1cccc([N+](=O)[O-])c1 | 3 | 1 | -4 | -16 | -3 | nt | nt
COc1cc(C(=O)Nc2nc3ccc(S(C)(=O)=O)cc3s2)cc(OC)c1C | 37* | 6 | -15 | -198 | 3 | 14 | 9
CC(C)N1CCN(Cc2coc3ccccc3c2=O)CC1CCO (stereo not drawn) | 1 | -3 | 19 | -4 | -1 | nt | nt
COc1ccc(S(=O)(=O)N(CC(=O)Nc2cccnc2)c2ccccc2OC)cc1 | 64* | 6 | 11 | -328 | -5 | 6 | 10
Cc1occc1C(=O)N/N=C/c1ccc(-c2ccccc2)cc1 | 20* | 10 | -25 | -111 | 6 | 60* | 4
CCN(Cc1ccccc1)S(=O)(=O)c1ccc(C(=O)N(CCCN(C)C)c2nc3ccc(F)cc3s2)cc1 | 412* | 4 | -1 | i | -14 | 0 | 2
COc1cc(C(C)=O)ccc1COc1ccc(C(=O)O)cc1OC | -3 | 2 | -7 | 15 | 3 | nt | nt
COc1cc(NC(=O)c2cccc(C)c2)ccc1NC(=O)c1cc2ccccc2o1 | 30* | 1 | -4 | -167 | 1 | 49* | 6
OC(CN1CCN(C(c2ccccc2)c2ccccc2)CC1)c1ccccc1 (stereo not drawn) | 19* | -3 | 11 | -92 | -8 | 33* | 5
COc1ccccc1Nc1ncc(C(=O)N2CCN(Cc3ccc(OC)c(OC)c3OC)CC2)c2ccccc12 | 2 | 5 | -15 | -10 | -4 | nt | nt
COC(=O)CSc1nnc(-c2sc3cc(OC)ccc3c2Cl)n1C | 19* | -3 | -10 | -85 | -8 | 1 | 3
Cc1ccc(NC(=O)CSc2nc(N)c3cc4c(nc3n2)CCCC4)cc1 | 29* | 2 | -22 | -156 | 3 | 28* | 1
COc1ccc(-n2c3c(cc(C(=O)NNc4ccccc4C)c2=O)C(=O)CC(C)(C)C3)cc1 | 99* | 3 | -7 | -470 | -1 | 133* | -1
CCN1CCN(Cc2ccc(NC(=O)c3ccc(C)c(NC(=O)c4c[nH]c5cc(C(F)(F)F)ccc5c4=O)c3)cc2C(F)(F)F)CC1 | 47* | 0 | -12 | -286 | 1 | 39* | 3
Cc1ccc(NC(=O)CSc2nc(=O)cc(N)n2-c2ccccc2)cc1 | 0 | -2 | 23 | -2 | -6 | nt | nt
CCOC(=O)c1c(C)[nH]c(C(=O)OC/C(O)=C(\C#N)c2nc3ccccc3[nH]2)c1C | 32* | 9.9* | -19 | -196 | -2 | 41* | 5
CCOc1ccc(N(C(C)C(=O)N2CCCCCC2)S(C)(=O)=O)cc1 (stereo not drawn) | -3 | 4 | -16 | 16 | 5 | nt | nt
CS(=O)(=O)Nc1cccc(C2=NN(C(=O)CCC(=O)O)C(c3cccs3)C2)c1 (stereo not drawn) | -2 | -1 | 2 | 11 | 8 | nt | nt
OC(CN1CCN(C(c2ccccc2)c2ccccc2)CC1)c1ccc(Br)cc1 (stereo not drawn) | 5 | 4 | -15 | -22 | -10 | nt | nt
O=C(Cn1c(-c2ccccc2)c[n+]2ccsc12)c1ccc([N+](=O)[O-])cc1 | 81* | -1 | 4 | i | -2 | 1 | 40*
Cc1ccc(NC(=O)CSc2nc3ccc(Nc4nc(N5CCOCC5)nc(N5CCOCC5)n4)cc3s2)cc1 | -1 | 0 | -7 | 7 | 10 | nt | nt
SMILES | MOR-DOR ag | HTR5A ag ctr | HTR5A inv ag | MOR-DOR inv ag | HTR2A ag | OPRM1-D1 ag cf | HTR5A ag ctr2
COc1ccc(C(CNc2nc(-c3cccnc3)nc3ccccc23)N(C)C)cc1 (stereo not drawn) | 160* | 0 | 1 | i | -6 | 3 | -5
Cc1cccc(C)c1NC(=O)CSc1nc2[nH]c(=O)cc(O)c2s1 | -2 | 10 | -28 | 10 | -6 | nt | nt
COc1ccc(CC(=O)NNc2ncnc3c2cnn3C)cc1 | -2 | -1 | 3 | 9 | -1 | nt | nt
O=C(Nc1ccc(N2CCOCC2)cc1)C1CC1 | 0 | -2 | 6 | -2 | 0 | nt | nt
CCOC(=O)C1=C(c2ccccc2)NC(=O)NC1c1ccc(O)c(Cl)c1 (stereo not drawn) | 103* | 31* | -118 | i | 5 | 82* | 28*
CC(=O)Nc1ccc(NC(=O)C2CCCN(C(=O)c3ccc(Cl)cc3)C2)cc1 (stereo not drawn) | -3 | -2 | 6 | 14 | 0 | nt | nt
CN(C)C(CNC(=O)c1cccc(S(=O)(=O)N(C)C)c1)c1ccccc1 (stereo not drawn) | 33* | 4 | -15 | -178 | -7 | 2 | 26*
CCN1CCN(CC(O)COc2ccc(C)c(C)c2)CC1 (stereo not drawn) | 25*! | 2 | -7 | -125 | 1 | 0 | 3
Cn1c(CN2CCCC2)c(C#N)c2ccccc21 | -1 | 2 | 14 | 8 | 3 | nt | nt
Cc1nc(N2CCN(c3ccccn3)CC2)c2c(C)c(C(=O)N3CCN(c4ccc(F)cc4)CC3)sc2n1 | 167* | 0 | -1 | i | -9 | 239* | 5
COc1ccc(NC(=O)COC(=O)c2cc(OC)c(OC)cc2NC(=O)c2ccco2)cc1OC | 23* | -2 | 10 | -115 | -1 | 12 | 5
COc1ccccc1N(CC(=O)Nc1cccnc1)S(=O)(=O)c1ccccc1 | 9 | -4 | -7 | -42 | -1 | nt | nt
Cc1c2ccccc2c(C)c2c1ccc1ccccc12 | 19* | 7 | -24 | -100 | -1 | -2 | -2
CC(C)(C)OC(=O)NCCc1nnc(SCC(=O)Nc2ccc(Br)cc2)o1 | -1 | 2 | -15 | 3 | 0 | nt | nt
COc1ccc(NC(=O)c2c(N)no[n+]2[O-])cc1 | -4 | -1 | 11 | 17 | 7 | nt | nt

High-throughput results: PubChem BioAssay, The Scripps Research Institute Molecular Screening Center
